According to ChEMBL document CHEMBL1156829:
Whole data set: some 5,400 compounds, median “IFI” near 2, cut for the highest 2% near 22. Many of the other results were omitted from the sample, so the highest values are more common in it than they were.

test: NOVARTIS: Inhibition Frequency Index (IFI) - the number of HTS assays where a compound showed > 50% inhibition/induction, expressed as a percentage of the number of assays in which the compound was tested.; assay type: functional

For `CCN1/C(=C/c2cccc[n+]2C)C=Cc2ccccc21`, which IFI is on record?
Its IFI is 8.33%.

With `O=C(Nc1c2ccccc2nc2ccccc12)c1cc(Cl)ccc1O` as the compound, how does the IFI read?
The IFI was 3.03%.

With `CCn1c2ccccc2[n+]2c(C)cc(C)nc12` as the compound, how does the IFI read?
Its IFI is 7.14%.

Which IFI does the source give for `Cc1occc1C(=O)NN=C/C(Cl)=C/c1ccccc1` here?
The IFI was 7.69%.

With `CCOC(=O)c1cc(S(=O)(=O)NCc2ccc(F)cc2)n[nH]1` as the compound, how does the IFI read?
Its IFI is 0%.

For `CC[n+]1c(/C=C2\Sc3ccc(OC)cc3N2C)ccc2cc(C)ccc21`, which IFI is on record?
Its IFI is 14.3%.

For `O=C1c2ccccc2-[n+]2ccc3c([nH]c4ccccc43)c21`, which IFI is on record?
Its IFI is 41.2%.

For `CC1=C(CO)C(=O)O[C@@H]([C@@H](C)[C@H]2CC[C@H]3[C@@H]4C[C@H]5O[C@]56[C@@H](O)C=CC(=O)[C@]6(C)C4CC[C@]23C)C1` (stereo partly drawn), which IFI is on record?
Its IFI is 32.1%.

With `CCc1ccc(C=NNC(=O)COc2ccc3c(c2)OCO3)cc1` as the compound, how does the IFI read?
Its IFI is 0%.

Which IFI does the source give for `COc1ccc(CN2CCOc3ccc(C(C)(O)CN(C)C)cc3C2)cc1C` (stereo not drawn) here?
Its IFI is 0%.

With `COc1cc(NC(C)CCCN(Cc2ccc(Cl)cc2)C(=O)Nc2cccc(C(F)(F)F)c2)c2ncccc2c1` (stereo not drawn) as the compound, how does the IFI read?
Its IFI is 2.7%.

For `CS[C@H]1SC[C@H]2C(=O)N(C)[C@@H](C(C)C)C(=O)OC[C@@H](NC(=O)c3cnc4ccccc4n3)C(=O)N[C@@H](C)C(=O)N(C)[C@@H]1C(=O)N(C)[C@@H](C(C)C)C(=O)OC[C@@H](NC(=O)c1cnc3ccccc3n1)C(=O)N[C@@H](C)C(=O)N2C`, which IFI is on record?
Its IFI is 34.6%.

Which IFI does the source give for `Cc1nc([P+](c2ccccc2)(c2ccccc2)c2ccccc2)c(SCc2ccccc2)o1` here?
The IFI was 21.6%.

Which IFI does the source give for `Cc1ccn2c(NC(C)(C)CC(C)(C)C)c(-c3ccccc3OC(=O)c3ccc(C)c([N+](=O)[O-])c3)nc2c1` here?
Its IFI is 3.74%.

With `CCOC(=O)c1c(C)n(-c2ccccc2)c2ccc(O)cc12` as the compound, how does the IFI read?
The IFI was 2.54%.

Which IFI does the source give for `O=C(c1ccc2nc(N3CCCCC3)sc2c1)N1CCN(Cc2ccc3c(c2)OCO3)CC1` here?
Its IFI is 2.86%.

With `c1ccc(Oc2ccc(Nc3nc4nonc4nc3Nc3ccc(Oc4ccccc4)cc3)cc2)cc1` as the compound, how does the IFI read?
The IFI was 0%.

For `CCN1/C(=C/c2sc3ccccc3[n+]2CC)C=Cc2cc(NC(C)=O)ccc21`, which IFI is on record?
The IFI was 7.69%.

For `O=C(Nc1nc(-c2ccccc2)cs1)c1ccccc1O`, which IFI is on record?
The IFI was 9.79%.

With `c1ccc(Nc2nc(-c3ccccn3)cs2)nc1` as the compound, how does the IFI read?
Its IFI is 18.1%.

Which IFI does the source give for `CCCCc1c(C)nc2c(OC)cccc2c1O` here?
The IFI was 0%.

For `CCN1/C(=C\C=C2/SC(=S)N(c3ccccc3)C2=O)C(C)(C)c2cc(-c3ccccc3)ccc21`, which IFI is on record?
Its IFI is 25%.

With `CCCOC(=O)C1=C(C)NC2=C(C(=O)CC(c3ccc(Cl)cc3)C2)C1c1ccc(Br)cc1` (stereo not drawn) as the compound, how does the IFI read?
Its IFI is 3.57%.

For `COc1ccccc1NC1=CC(=NS(=O)(=O)c2cccs2)c2ccccc2C1=O`, which IFI is on record?
The IFI was 7.69%.

With `COCC(=O)NCc1ccc(OC2CCN(CC(c3ccccc3)c3ccccc3)CC2)cc1` as the compound, how does the IFI read?
Its IFI is 1.41%.

With `CCN1CCN(c2c(C(=O)c3ccccc3)cnc3cc(OC)c(OC)cc23)CC1` as the compound, how does the IFI read?
Its IFI is 2.22%.

With `Cc1ccc(CNC(=O)C2CNCC2c2ccc(C(F)(F)F)cc2)cc1` (stereo not drawn) as the compound, how does the IFI read?
The IFI was 2.82%.

With `COc1cccc2c1C(=O)c1c(O)c3c(c(O)c1C2=O)C[C@@](O)(C(=O)CO)C[C@@H]3O[C@@H]1C[C@H](N)[C@H](O)[C@H](C)O1` as the compound, how does the IFI read?
The IFI was 25.6%.
